Experimental data: the supplement of paper PMC13380429

Tested on: Vero E6 infected with SARS-CoV-2
Experiment: inhibition of SARS-CoV-2 cytopathic effect; higher = more antiviral protection, active = above 15
Conditions: 48 h

Measured: inhibition of SARS-CoV-2 cytopathic effect

COc1ccccc1C1(O)CCN(CCCn2c3ccccc3c3ccccc32)CC1
active: 10000 nM 42.4%
inactive: 1 nM 0.73% | 8.33 nM 1.45% | 100 nM 2.5% | 833.33 nM 1.69%

Cc1sc2c(c1C)C(c1ccc(Cl)cc1)=N[C@@H](CC(=O)Nc1ccc(O)cc1)c1nnc(C)n1-2
inactive: 1 nM 1.01% | 8.33 nM 0.43% | 100 nM -1.47% | 833.33 nM -3.68% | 10000 nM -9.86%

C=C[C@@]1(C)CC(=O)[C@]2(O)[C@@]3(C)[C@@H](O)CCC(C)(C)[C@@H]3[C@H](OC(=O)CCN(C)C)[C@H](OC(C)=O)[C@@]2(C)O1 [colforsin-daproate]
active: 10000 nM 29.6%
inactive: 1 nM 0.4% | 8.33 nM -2.13% | 100 nM -3.35% | 833.33 nM 3.07%

COc1cccc(C=NCCN=Cc2cccc(OC)c2[O-])c1[O-].[Cl-].[Mn+3]
inactive: 1 nM 2.33% | 8.33 nM 1.86% | 100 nM 0.89% | 833.33 nM 1.11% | 10000 nM 14.1%

CCOC(=O)c1ncn2c1CN(C)C(=O)c1cc(F)ccc1-2 [flumazenil]
inactive: 1 nM -5.56% | 8.33 nM -4.56% | 100 nM -4.89% | 833.33 nM -4.65% | 10000 nM -1.96%

Cc1cc2ncc(C(=O)NCC(C)(C)NCC(=O)N3CCC[C@H]3C#N)cn2n1 [anagliptin]
inactive: 1 nM -0.17% | 8.33 nM -0.56% | 100 nM -0.23% | 833.33 nM 0.84% | 10000 nM 0.07%

C=C(CC)C(=O)c1ccc(OCC(=O)O)c(Cl)c1Cl [etacrynic-acid]
inactive: 1 nM 1.1% | 8.33 nM 2.25% | 100 nM 2.32% | 833.33 nM 4.17% | 10000 nM -6.97%

CCCCCCCCCCCCCCCCO [1-hexadecanol]
inactive: 1 nM -1.82% | 8.33 nM 0.36% | 100 nM -0.66% | 833.33 nM -0.99% | 10000 nM -4.02%

Fc1ccc(C(c2ccc(F)cc2)N2CCN(C/C=C/c3ccccc3)CC2)cc1 [flunarizine]
inactive: 1 nM -1.77% | 8.33 nM -0.01% | 100 nM -1.97% | 833.33 nM -2.17% | 10000 nM -3.88%

N[C@H]1CCN(O)C1=O
inactive: 1 nM -2.5% | 8.33 nM -0.335% | 100 nM -0.065% | 833.33 nM -1.54% | 10000 nM 0.17%

CC[N+](C)(CC)CC(=O)Nc1c(C)cccc1C [N-methyllidocaine-iodide]
inactive: 1 nM 1.32% | 8.33 nM 2.44% | 100 nM 0.64% | 833.33 nM 1.63% | 10000 nM 1.7%

NCCCC[C@H](NC(=O)[C@@H]1CCCN1C(=O)[C@@H]1CSSC[C@H](NC(=O)CNC(=O)CNC(=O)CN)C(=O)N[C@@H](Cc2ccc(O)cc2)C(=O)N[C@@H](Cc2ccccc2)C(=O)N[C@@H](CCC(N)=O)C(=O)N[C@@H](CC(N)=O)C(=O)N1)C(=O)NCC(N)=O [terlipressin]
inactive: 1 nM 2.67% | 8.33 nM 0.07% | 100 nM 0.5% | 833.33 nM -0.07% | 10000 nM 0.72%

O=C1CC2(CCCC2)CC(=O)N1CCCCNC[C@H]1COc2ccccc2O1 (racemic)
inactive: 1 nM 2.83% | 8.33 nM -1.41% | 100 nM -1.75% | 833.33 nM -0.98% | 10000 nM -5.48%

Cc1nc(N)sc1-c1ccnc(Nc2ccc(N3CCOCC3)cc2)n1
inactive: 1 nM 0.34% | 8.33 nM 0.72% | 100 nM 0.35% | 833.33 nM 2.13% | 10000 nM 2.1%

Cc1nc2ccc(-n3ncc(C(=O)c4cc5ccccc5[nH]4)c3N)cc2[nH]1
inactive: 1 nM -2.45% | 8.33 nM -1.11% | 100 nM 0.12% | 833.33 nM 2.07% | 10000 nM -0.86%

NCCc1cc(O)c(O)cc1O [oxidopamine]
inactive: 1 nM -2.92% | 8.33 nM 0.45% | 100 nM -2.01% | 833.33 nM -2.87% | 10000 nM -3.37%

CC(=O)OC[C@H]1O[C@@](COC(C)=O)(O[C@H]2O[C@H](COC(C)=O)[C@@H](OC(C)=O)[C@H](OC(C)=O)[C@H]2OC(C)=O)[C@@H](OC(C)=O)[C@@H]1OC(C)=O [sucrose-octaacetate]
inactive: 1 nM 0.66% | 8.33 nM 1.07% | 100 nM -1.24% | 833.33 nM -0.47% | 10000 nM -0.86%
